According to PMC11006913:
Where a chain is given by its changes, count along the chain named.

Assays:
Assay in all cases: PBM; 200 nM protein, PBS
Details in all cases: dsDNA, one strand shown
SIX6 [1] = target: T1, SIX6 (Homo sapiens, UniProt O95475 114-200, L167I)
T1 sequence: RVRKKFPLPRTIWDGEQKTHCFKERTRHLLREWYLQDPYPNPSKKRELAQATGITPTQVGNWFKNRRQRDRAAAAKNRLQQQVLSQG

SIX6 [2] = target: T2, SIX6 (Homo sapiens, UniProt O95475 114-200, L143V)
T2 sequence: T1 sequence with L30V, I54L

SIX6 [3] = target: T3, SIX6 (Homo sapiens, UniProt O95475 114-200, H141N)
T3 sequence: T1 sequence with H28N, I54L

SIX6 [4] = target: T4, SIX6 (Homo sapiens, UniProt O95475 114-200, T165P)
T4 sequence: T1 sequence with T52P, I54L

SIX6 [5] = target: T5, SIX6 (Homo sapiens, UniProt O95475 114-200, L167M)
T5 sequence: T1 sequence with I54M

SIX6 [6] = target: T6, SIX6 (Homo sapiens, UniProt O95475 114-200, L143M)
T6 sequence: T1 sequence with L30M, I54L

SIX6 [7] = target: T7, SIX6 (Homo sapiens, UniProt O95475 114-200, L143I)
T7 sequence: T1 sequence with L30I, I54L

SIX6 [8] = target: T8, SIX6 (Homo sapiens, UniProt O95475 114-200, T165G)
T8 sequence: T1 sequence with T52G, I54L

SIX6 [9] = target: T9, SIX6 (Homo sapiens, UniProt O95475 114-200, T139Q)
T9 sequence: T1 sequence with T26Q, I54L

SIX6 [10] = target: T10, SIX6 (Homo sapiens, UniProt O95475 114-200, T165A)
T10 sequence: T1 sequence with T52A, I54L

SIX6 [11] = target: T11, SIX6 (Homo sapiens, UniProt O95475 114-200, L167V)
T11 sequence: T1 sequence with I54V

SIX6 [12] = target: T12, SIX6 (Homo sapiens, UniProt O95475 114-200)
T12 sequence: T1 sequence with I54L

SIX6 [13] = target: T13, SIX6 (Homo sapiens, UniProt O95475 114-200, T165I)
T13 sequence: T1 sequence with T52I, I54L

HOXA2 [14] = target: HOXA2 (Homo sapiens, UniProt O43364 129-215, R185T)
HOXA2 [15] = target: HOXA2 (Homo sapiens, UniProt O43364 129-215, R185K)
HOXA2 [16] = target: HOXA2 (Homo sapiens, UniProt O43364 129-215, Y150S)
HOXA2 [17] = target: HOXA2 (Homo sapiens, UniProt O43364 129-215)
Sequence of HOXA2 (Homo sapiens, UniProt O43364 129-215) (O43364 129-215): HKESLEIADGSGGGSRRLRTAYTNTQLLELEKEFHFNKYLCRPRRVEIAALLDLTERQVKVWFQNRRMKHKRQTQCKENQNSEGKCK

Sequence of HOXA2 (Homo sapiens, UniProt O43364 129-215, R185T) (O43364 129-215 R185T): as the sequence (O43364 129-215) above, with R57T counted along it
Sequence of HOXA2 (Homo sapiens, UniProt O43364 129-215, Y150S) (O43364 129-215 Y150S): as the sequence (O43364 129-215) above, with Y22S counted along it
Sequence of HOXA2 (Homo sapiens, UniProt O43364 129-215, R185K) (O43364 129-215 R185K): as the sequence (O43364 129-215) above, with R57K counted along it

Row | Sequence | binding signal (SIX6 [1]) | binding signal (SIX6 [2]) | binding signal (SIX6 [3]) | binding signal (SIX6 [4]) | binding signal (SIX6 [5]) | binding signal (SIX6 [6]) | binding signal (SIX6 [7]) | binding signal (SIX6 [8]) | binding signal (SIX6 [9]) | binding signal (SIX6 [10]) | binding signal (SIX6 [11]) | binding signal (SIX6 [12]) | binding signal (SIX6 [13]) | binding signal (HOXA2 [14]) | binding signal (HOXA2 [15]) | binding signal (HOXA2 [16]) | binding signal (HOXA2 [17])
1 | AGGCGCCC | 8.71 upbm affinity estimate (log intensity, higher = more binding, comparable within an allelic series) | 8.6 upbm affinity estimate (log intensity, higher = more binding, comparable within an allelic series) | 8.7 upbm affinity estimate (log intensity, higher = more binding, comparable within an allelic series) | 8.77 upbm affinity estimate (log intensity, higher = more binding, comparable within an allelic series) | 8.76 upbm affinity estimate (log intensity, higher = more binding, comparable within an allelic series) | 8.63 upbm affinity estimate (log intensity, higher = more binding, comparable within an allelic series) | 8.66 upbm affinity estimate (log intensity, higher = more binding, comparable within an allelic series) | 8.66 upbm affinity estimate (log intensity, higher = more binding, comparable within an allelic series) | 8.66 upbm affinity estimate (log intensity, higher = more binding, comparable within an allelic series) | 8.69 upbm affinity estimate (log intensity, higher = more binding, comparable within an allelic series) | 8.65 upbm affinity estimate (log intensity, higher = more binding, comparable within an allelic series) | 8.6 upbm affinity estimate (log intensity, higher = more binding, comparable within an allelic series) | 8.7 upbm affinity estimate (log intensity, higher = more binding, comparable within an allelic series) |  |  |  | 
2 | CTCGGGCC | 9.05 upbm affinity estimate (log intensity, higher = more binding, comparable within an allelic series) | 8.95 upbm affinity estimate (log intensity, higher = more binding, comparable within an allelic series) | 9.05 upbm affinity estimate (log intensity, higher = more binding, comparable within an allelic series) | 9.01 upbm affinity estimate (log intensity, higher = more binding, comparable within an allelic series) | 8.95 upbm affinity estimate (log intensity, higher = more binding, comparable within an allelic series) | 9.01 upbm affinity estimate (log intensity, higher = more binding, comparable within an allelic series) | 9.02 upbm affinity estimate (log intensity, higher = more binding, comparable within an allelic series) | 9.14 upbm affinity estimate (log intensity, higher = more binding, comparable within an allelic series) | 9.13 upbm affinity estimate (log intensity, higher = more binding, comparable within an allelic series) | 9.09 upbm affinity estimate (log intensity, higher = more binding, comparable within an allelic series) | 9.03 upbm affinity estimate (log intensity, higher = more binding, comparable within an allelic series) | 9.02 upbm affinity estimate (log intensity, higher = more binding, comparable within an allelic series) | 9.02 upbm affinity estimate (log intensity, higher = more binding, comparable within an allelic series) |  |  |  | 
3 | AGCGCAGG | 9.08 upbm affinity estimate (log intensity, higher = more binding, comparable within an allelic series) | 8.96 upbm affinity estimate (log intensity, higher = more binding, comparable within an allelic series) | 9.05 upbm affinity estimate (log intensity, higher = more binding, comparable within an allelic series) | 8.99 upbm affinity estimate (log intensity, higher = more binding, comparable within an allelic series) | 9.06 upbm affinity estimate (log intensity, higher = more binding, comparable within an allelic series) | 9.04 upbm affinity estimate (log intensity, higher = more binding, comparable within an allelic series) | 9.01 upbm affinity estimate (log intensity, higher = more binding, comparable within an allelic series) | 9.15 upbm affinity estimate (log intensity, higher = more binding, comparable within an allelic series) | 9.1 upbm affinity estimate (log intensity, higher = more binding, comparable within an allelic series) | 9.08 upbm affinity estimate (log intensity, higher = more binding, comparable within an allelic series) | 9.04 upbm affinity estimate (log intensity, higher = more binding, comparable within an allelic series) | 9.02 upbm affinity estimate (log intensity, higher = more binding, comparable within an allelic series) | 9.03 upbm affinity estimate (log intensity, higher = more binding, comparable within an allelic series) |  |  |  | 
4 | CTGCGGAC | 8.88 upbm affinity estimate (log intensity, higher = more binding, comparable within an allelic series) | 8.75 upbm affinity estimate (log intensity, higher = more binding, comparable within an allelic series) | 8.87 upbm affinity estimate (log intensity, higher = more binding, comparable within an allelic series) | 8.83 upbm affinity estimate (log intensity, higher = more binding, comparable within an allelic series) | 8.84 upbm affinity estimate (log intensity, higher = more binding, comparable within an allelic series) | 8.84 upbm affinity estimate (log intensity, higher = more binding, comparable within an allelic series) | 8.83 upbm affinity estimate (log intensity, higher = more binding, comparable within an allelic series) | 8.91 upbm affinity estimate (log intensity, higher = more binding, comparable within an allelic series) | 9.05 upbm affinity estimate (log intensity, higher = more binding, comparable within an allelic series) | 8.83 upbm affinity estimate (log intensity, higher = more binding, comparable within an allelic series) | 8.84 upbm affinity estimate (log intensity, higher = more binding, comparable within an allelic series) | 8.84 upbm affinity estimate (log intensity, higher = more binding, comparable within an allelic series) | 8.85 upbm affinity estimate (log intensity, higher = more binding, comparable within an allelic series) |  |  |  | 
5 | CTGGCCCA | 8.9 upbm affinity estimate (log intensity, higher = more binding, comparable within an allelic series) | 8.81 upbm affinity estimate (log intensity, higher = more binding, comparable within an allelic series) | 8.95 upbm affinity estimate (log intensity, higher = more binding, comparable within an allelic series) | 8.96 upbm affinity estimate (log intensity, higher = more binding, comparable within an allelic series) | 8.89 upbm affinity estimate (log intensity, higher = more binding, comparable within an allelic series) | 8.86 upbm affinity estimate (log intensity, higher = more binding, comparable within an allelic series) | 8.87 upbm affinity estimate (log intensity, higher = more binding, comparable within an allelic series) | 8.92 upbm affinity estimate (log intensity, higher = more binding, comparable within an allelic series) | 8.93 upbm affinity estimate (log intensity, higher = more binding, comparable within an allelic series) | 8.92 upbm affinity estimate (log intensity, higher = more binding, comparable within an allelic series) | 8.88 upbm affinity estimate (log intensity, higher = more binding, comparable within an allelic series) | 8.94 upbm affinity estimate (log intensity, higher = more binding, comparable within an allelic series) | 8.95 upbm affinity estimate (log intensity, higher = more binding, comparable within an allelic series) | 7.24 upbm affinity estimate (log intensity, higher = more binding, comparable within an allelic series) | 10.3 upbm affinity estimate (log intensity, higher = more binding, comparable within an allelic series) | 10.4 upbm affinity estimate (log intensity, higher = more binding, comparable within an allelic series) | 7.1 upbm affinity estimate (log intensity, higher = more binding, comparable within an allelic series)
6 | ACGCCGGG | 9.17 upbm affinity estimate (log intensity, higher = more binding, comparable within an allelic series) | 8.97 upbm affinity estimate (log intensity, higher = more binding, comparable within an allelic series) | 9.1 upbm affinity estimate (log intensity, higher = more binding, comparable within an allelic series) | 8.92 upbm affinity estimate (log intensity, higher = more binding, comparable within an allelic series) | 9.17 upbm affinity estimate (log intensity, higher = more binding, comparable within an allelic series) | 9.18 upbm affinity estimate (log intensity, higher = more binding, comparable within an allelic series) | 9.05 upbm affinity estimate (log intensity, higher = more binding, comparable within an allelic series) | 9.16 upbm affinity estimate (log intensity, higher = more binding, comparable within an allelic series) | 9.21 upbm affinity estimate (log intensity, higher = more binding, comparable within an allelic series) | 9.2 upbm affinity estimate (log intensity, higher = more binding, comparable within an allelic series) | 9 upbm affinity estimate (log intensity, higher = more binding, comparable within an allelic series) | 9.15 upbm affinity estimate (log intensity, higher = more binding, comparable within an allelic series) | 9.16 upbm affinity estimate (log intensity, higher = more binding, comparable within an allelic series) |  |  |  | 
